In all, about 2,500 compounds went through this assay and about 2,100 (84%) were called active.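 The calls were made as follows: active = toxic compounds, whose cell viability fell below 70% of untreated control cells; inactive = the rest.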 So high a share suggests a set chosen from earlier hits. Not all results are given here. Results with a measured potency or affinity are listed apart.
Test: viability of uninfected HEp-2 cells – cell-based, HTS, cytotoxicity control for RSV inhibitor project, dose response (AID 2410);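 also: cells exposed to compound for six days before readout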
Settings: HEp-2 viability, luminescence, cytotoxicity counter-screen; series mostly up to 50 µM

| SMILES | outcome |
| --- | --- |
| CCOc1cc(/C=N/O)cc(Br)c1OCc1ccc(Cl)cc1 | inactive |
| COc1ccc(OC)c(-n2c(SCC(=O)NCc3ccco3)nnc2-c2c[nH]c3ccccc23)c1 | inactive |
| O=c1[nH]c(/C=C2\C=Nc3ccccc32)c(O)n1Cc1ccccc1F | inactive |
| COc1ccc(-c2nc[nH]c2[N+](=O)[O-])cc1 | inactive |
| C=CCN1C(=O)N(/C=C/C)c2cccc3cccc1c23 | inactive |
| CCOC(=O)C1=C(C)N=c2s/c(=C/c3ccc(OCC(=O)O)c(OC)c3)c(=O)n2C1c1ccc(Cl)cc1 (stereo unspecified) | inactive |
| CCCC(c1nnnn1CC(=O)OCC)N(Cc1cc2c(C)cc(C)cc2[nH]c1=O)C1CCCC1 (stereo unspecified) | inactive |
| CC(=O)Nc1ccc2c(CSc3nnc(N)s3)cc(=O)oc2c1 | inactive |
| COc1ccc(NC2c3ncccc3C(=O)N2Cc2cccs2)cc1 (stereo unspecified) | inactive |
| C=CCSc1nnc2nc3c(nn12)c1cc(C)ccc1n3CC=C | inactive |
| c1csc(-c2nn3c(Cn4cnc5ccccc54)nnc3s2)c1 | inactive |
| O=C1c2ccccc2C(=O)N1CCCCN(C(=O)c1ccco1)c1ccc(Cl)cc1 | inactive |
| NC(=O)N\N=C/C=C/C=C/c1ccc(F)cc1 | inactive |
| CNC(=S)N/N=C(\C)c1cccc(C(F)(F)F)c1 | inactive |
| Nc1ccc(C(=O)N/N=C2\CCCc3c2[nH]c2ccccc32)cc1 | inactive |
| CCC(=O)N(CC(=O)Nc1sc(C)c(C)c1C(N)=O)C1CCCC1 | inactive |
| COc1ccccc1CN1C[C@@H]2C[C@@H](c3ccc(C)c(C)c3)N3CCC[C@@]23C1=O | inactive |
| Cc1ccc(C(=O)N/C(=C\c2ccc(C(C)C)cc2)C(=O)NCCCN2CCOCC2)cc1 | inactive |
| Cc1ccc(-c2nc3cc(N)ccc3o2)c(C)c1 | inactive |
| Cc1cc2nc(-c3ccc(NC(=O)C(C)C)cc3)oc2cc1C | inactive |
| CCCC(=O)Nc1ccc(-c2nc3cc(C)c(C)cc3o2)cc1 | inactive |
| O=C(c1ccc(F)cc1Cl)N(c1ccccn1)C1CCCCC1 | inactive |

| SMILES | outcome |
| --- | --- |
| c1csc(-c2nn3c(Cn4nnc5ccccc54)nnc3s2)c1 | inactive |
| Cn1c(NCc2cc(Br)ccc2O)nc2ccccc21 | inactive |
| COc1cc(C)c2occ(/C(C)=N\O)c2c1 | inactive |
| COc1cc(/C=C(\C#N)c2nc3ccccc3s2)ccc1OCC(=O)Nc1ccccc1 | inactive |
| O=C(Oc1ccc(-c2cnc3ccccc3n2)cc1)c1ccco1 | inactive |
| OCCC1CN(Cc2cccn2-c2nccs2)CCN1CCc1ccccc1 (stereo unspecified) | inactive |
| CS(=O)(=O)c1ccc(Cl)c(NC(=O)c2ccc3ccccc3c2)c1 | inactive |
| CCOC(=O)c1c(NC(=O)C2COc3ccccc3O2)sc2c1CC(C)(C)NC2(C)C (stereo unspecified) | inactive |
| O=C(Nc1ccccn1)C1COc2ccccc2O1 (stereo unspecified) | inactive |
| O=C(CCn1c(=O)c2ccccc2n(Cc2cc(=O)n3ccccc3n2)c1=O)NCc1ccco1 | inactive |
| NC(=O)COc1ccc2c3c(c(=O)oc2c1)CCCCC3 | inactive |
| CCOC(=O)c1c(C)oc2c1cc(O)c1ccccc12 | inactive |
| Cn1c2ccccc2c2cc([N+](=O)[O-])ccc21 | inactive |
| CC(=O)Cc1nsc(NC(=O)c2oc(-c3ccccc3Cl)cc2C)n1 | inactive |
| Cc1ccc(NC(=O)c2ccc(NS(=O)(=O)c3cccc4cccnc34)cc2)cc1 | inactive |
| Cn1c(=O)c2c3c(sc2n2cnnc12)CCC3 | inactive |
| Cc1ccc(S(=O)(=O)N2CCC(C(=O)OCC(=O)N3CCCC3=O)CC2)cc1C | inactive |
| O=C(CNC(=O)c1ccco1)N=Nc1c(O)[nH]c2ccc([N+](=O)[O-])cc12 | inactive |
| O=C(N=Nc1c(O)[nH]c2ccc([N+](=O)[O-])cc12)c1ccccc1[N+](=O)[O-] | inactive |
| COc1ccc(Cl)cc1NC(=O)C1(c2cccs2)CCOCC1 | inactive |
| Cc1ccc(NC(=O)CN(C)S(=O)(=O)c2cccc3cccnc23)c(C)c1 | inactive |
| COc1ccccc1CNC(=O)C1CCCN1S(=O)(=O)c1cccc2cccnc12 (stereo unspecified) | inactive |

| SMILES | outcome |
| --- | --- |
| Cc1ccc(-c2csc3nc(C)n(N)c(=O)c23)o1 | inactive |
| C=C(C)C(=O)Nc1cccc(C2=NOC3(C2)C[C@@H](C(N)=O)N(C(=O)c2ccc(OC)cc2)C3)c1 (stereo partly specified) | inactive |
| CCOC(=O)c1ccc2[nH]c3c(c2c1)CN(C)CC3 | inactive |
| C/C(N)=C(/C#N)C(=O)COC(=O)c1cc2c(s1)CCCC2 | inactive |
| CNS(=O)(=O)c1ccc(OC)c(-c2nnc3c4ccccc4c(C)nn23)c1 | inactive |
| COc1ccc(C(C(=O)NC2CCCC2)N(C(=O)c2snc(C(N)=O)c2N)c2cc(C)ccc2OC)cc1OC (stereo unspecified) | inactive |
| C=C(C)Cn1c(N2CC(C)CC(C)C2)nc2c1c(=O)[nH]c(=O)n2C (stereo unspecified) | inactive |
| Brc1cccc(-c2nc(-c3ccncc3)no2)c1 | inactive |
| CC(C)(C)c1cc(NC(=O)c2cc(F)c(F)c(F)c2F)no1 | inactive |
| Cc1ccc(N2C=Nc3ccc(C)c4nc(C)cc2c34)cc1 | inactive |
| CC1(C)CC(=O)C2=C(C1)OC(N)=C(C#N)C2C#Cc1ccccc1 (stereo unspecified) | inactive |
| O=C(O)c1cc(-c2ccc(/C=C3\NC(=O)N(c4ccc(Cl)cc4)C3=O)o2)ccc1Cl | inactive |
| CC(=O)Oc1cc(OC(C)=O)c2c(C)cc(=O)oc2c1 | inactive |
| COc1cc(/C=N/O)cc(Br)c1OCc1cccc(Cl)c1 | inactive |
| COc1ccc(-n2c(SCC(=O)/C(C#N)=C(\C)N)nc3ccccc3c2=O)cc1OC | inactive |
| Cc1ccc(-n2c(=O)c3sccc3n(Cc3cc(=O)n4ccccc4n3)c2=O)cc1 | inactive |
| Nc1ccc(Sc2cc(Cl)nc(N)n2)cc1 | inactive |
| Cc1ccc(OCC(=O)Nc2c[nH]c(=O)[nH]c2=O)cc1C | inactive |
| CCC(=O)Nc1ccc(C(=O)OCC(=O)c2ccc(C)c([N+](=O)[O-])c2)cc1 | inactive |
| COc1ccc(C(=O)N2CC(c3ccc(Cl)cc3)CC2=O)cc1 (stereo unspecified) | inactive |
| CSc1nc(C)c(C(=O)Nc2ccccc2)c(-c2ccco2)c1C#N | inactive |
| CCn1c2ccccc2c2cc(NC(=O)C(=O)NCC3CCCO3)ccc21 (stereo unspecified) | inactive |

| SMILES | outcome |
| --- | --- |
| Cn1c(=NC(=O)c2ccco2)sc2ccccc21 | inactive |
| Cc1ccc(C(=O)OCC(=O)c2c[nH]c3ccccc23)cc1NC(=O)c1ccco1 | inactive |
| CC[C@@]12C(=O)N(c3ccc(OC)cc3)C(=O)N1[C@H](c1ccc(Cl)cc1)[C@@H]1C(=O)N(C3CCCCC3)C(=O)[C@@H]12 | inactive |
| CCOC(=O)c1sc2nc(COC(=O)c3c(F)cccc3F)[nH]c(=O)c2c1C | inactive |
| CCOC(=O)c1sc2nc(C)[nH]c(=O)c2c1C | inactive |
| Cc1nn(Cc2ccc(F)cc2)c(C)c1NC(=O)c1cnn2c1NC(c1ccccc1)CC2C(F)(F)F (stereo unspecified) | inactive |
| CCN(c1cc(C)cc(C)c1)S(=O)(=O)c1nnc(NC(=O)C(C)C)s1 | inactive |
| Cc1ccc(S(=O)(=O)N2CCN(C)CC2)cc1-c1nnc2c3ccccc3c(C)nn12 | inactive |
| O=C(c1ccc(Br)o1)N1CCN(c2ccc3nnc(-c4ccccc4)n3n2)CC1 | inactive |
| COc1ccc(C(=O)O/N=C2\C(=O)N(C)c3ccccc32)cc1 | inactive |
| N#Cc1cc(Cl)c(N2CCOCC2)cc1C#N | inactive |
| O=C(O)CSc1cn(Cc2ccccc2)c2ccccc12 | inactive |
| O=C(Nc1cc(Cl)cc(Cl)c1)c1ccc(Cn2c(=O)[nH]c3ccsc3c2=O)cc1 | inactive |
| CC1CCN(C(=O)Cn2c(=O)n(-c3ccc(F)cc3)c(=O)c3sccc32)CC1 | inactive |
| COc1ccc(S(=O)(=O)NC(C)(C)C)cc1-c1nnc2c3ccccc3c(C)nn12 | inactive |
| O=C1c2cccnc2C(Nc2ccc(Cl)cc2)N1Cc1cccs1 (stereo unspecified) | inactive |
| O=C(Nc1ccc2c(c1)CCC2)c1ccc(F)cc1 | inactive |
| Cn1ncc(Cl)c1C(=O)Nc1ccc(Cl)cn1 | inactive |
| COc1ccccc1C(=O)NCCNc1nc2cc(C)cc(C)c2cc1C#N | inactive |
| CN(C)c1ccc(C2CC(c3cccc(NS(C)(=O)=O)c3)=NN2C(=O)c2ccccc2)cc1 (stereo unspecified) | inactive |
| CCc1cccc2c(C(=O)COC(=O)c3ccccc3)c[nH]c12 | inactive |
| CCc1nn(CCCC(=O)NCc2ccccc2Br)c(=O)c2cc3occc3n12 | inactive |

| SMILES | outcome |
| --- | --- |
| Cc1ccc(CNc2ccc([N+](=O)[O-])cc2C(N)=O)cc1 | inactive |
| CC(C)Cc1nc2n[nH]c(N)c2c2c1CCC2 | inactive |
| COc1ccc(CN2C(=O)c3cccnc3C2Nc2cc(Cl)c(OC)cc2OC)cc1 (stereo unspecified) | inactive |
| CC(Oc1ccccc1F)C(=O)Nc1ccc2ccccc2c1 (stereo unspecified) | inactive |
| COc1cc(OC)cc(C(=O)NCCNc2nc3cc(C)cc(C)c3cc2C#N)c1 | inactive |
| Cc1cc(C)c2c(c1)c(C)cc1nnc(SCC(=O)NCc3ccco3)n12 | inactive |
| O=C1c2cccnc2C(Nc2ccccc2)N1Cc1ccco1 (stereo unspecified) | inactive |
| CS(=O)(=O)N1CCC(Oc2ccccc2C(=O)N2CCN(CC3CC3)CC2)CC1 | inactive |
| COc1ccc(NC2c3ccccc3C(=O)N2Cc2ccccc2Cl)cc1OC (stereo unspecified) | inactive |
| COc1cc(NC2c3ccccc3C(=O)N2Cc2ccc3c(c2)OCO3)cc(OC)c1OC (stereo unspecified) | inactive |
| CCN(CC)S(=O)(=O)c1cc(C(=O)c2nccn2C)ccc1Cl | inactive |
| Cc1ccc(C2C3CSCC=C3C(C#N)=C(N)C2(C#N)C#N)cc1 (stereo unspecified) | inactive |
| O=C(CSc1ccc2ccccc2c1)NC1CCCc2ccccc21 (stereo unspecified) | inactive |
| CCC1CCc2c(sc(NC(C)=O)c2C#N)C1 (stereo unspecified) | inactive |
| COCCNC(=S)N1CCc2cc(OC)c(OC)cc2C1COc1cc(C)cc(C)c1 (stereo unspecified) | inactive |
| Cc1c(-c2ccccc2)c(=O)oc2ccc(O)cc12 | inactive |
| O=C(CCCn1c(=O)c2sccc2n(Cc2cc(=O)n3ccccc3n2)c1=O)NCc1ccco1 | inactive |
| O=C(CCn1c(=O)c2sccc2n(Cc2cc(=O)n3ccccc3n2)c1=O)NCc1ccco1 | inactive |

Reference: PubChem BioAssay AID2410 (Southern Research Specialized Biocontainment Screening …, 2010)
